# Measurements as given in PubChem BioAssay.
# Unmarked numbers belong to inactive results. Activity calls are given as the source filed them. No stated cut-off is given here; in the data, active means inhibition above about 42%; inactive means the rest.
# Target: Nuclear receptor subfamily 5 group A member 2 (Homo sapiens) (UniProt O00482)
# Test: LRH-1 (NR5A2) inverse agonists, retest, confirmation, cell-based, luminescence (AID 651613);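 further: HEK293T cells co-transfected with LRH-1 and StAR promoter luciferase reporter; 0% = vehicle wells and 100% = parental cells lacking receptor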
# Details: cell-based LRH-1 luciferase reporter, inverse agonism; at 3.6 µM; active compounds read high
# Sequence of Nuclear receptor subfamily 5 group A member 2 (Homo sapiens) (O00482 whole entry, looked up): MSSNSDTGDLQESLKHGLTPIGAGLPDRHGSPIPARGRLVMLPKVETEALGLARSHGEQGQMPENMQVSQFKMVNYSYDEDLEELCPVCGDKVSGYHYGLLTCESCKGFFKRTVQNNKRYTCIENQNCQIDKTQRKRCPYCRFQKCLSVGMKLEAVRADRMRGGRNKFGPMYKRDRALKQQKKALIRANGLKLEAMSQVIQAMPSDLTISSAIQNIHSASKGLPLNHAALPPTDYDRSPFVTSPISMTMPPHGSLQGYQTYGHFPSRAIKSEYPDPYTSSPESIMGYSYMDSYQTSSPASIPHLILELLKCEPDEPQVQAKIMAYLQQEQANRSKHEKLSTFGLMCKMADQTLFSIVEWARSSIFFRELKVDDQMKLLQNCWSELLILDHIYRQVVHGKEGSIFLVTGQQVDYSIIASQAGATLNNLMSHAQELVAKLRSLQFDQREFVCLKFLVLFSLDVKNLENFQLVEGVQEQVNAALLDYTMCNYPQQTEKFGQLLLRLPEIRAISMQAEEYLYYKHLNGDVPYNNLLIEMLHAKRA
row,Structure (SMILES),inhibition
1,CN(C)c1ccc(Sc2ccc3nc(N)nc(N)c3c2)cc1,107% (active)
2,NS(=O)(=O)c1ccc(N=Nc2c(O)[nH]c3ccc(Br)cc23)cc1,23.4%
3,NC(=O)[C@H]1CC2(CC(c3cccc(NC(=O)COc4ccc(Cl)cc4)c3)=NO2)CN1C(=O)Cc1ccc([N+](=O)[O-])cc1 (some centres undefined),55.8% (active)
4,COCCn1c(SCCCC(=O)c2ccc(Br)cc2)nnc1-c1ccncc1,44.3% (active)
5,CC1(c2ccc3ccccc3c2)NC(=O)N(CC(=O)N2CCN(Cc3ccccc3)CC2)C1=O (centres undefined),55.8% (active)
6,O=C(N/N=C/c1ccc(O)cc1)c1ccc(COc2cc(Cl)ccc2Cl)o1,42.3% (active)
7,COc1ccc(CNC(=O)c2cccc3c(-c4cccnc4)coc23)cc1OC,59.9% (active)
8,CN(Cc1ccccc1)C(=O)c1ccc(NC(=O)Cc2ccc(NC(=O)C3CCCN(C(=O)CCc4ccccc4)C3)cc2)cc1 (centres undefined),62.2% (active)
9,CN(C)CCNc1ccc2nnn3c4ccc(O)cc4c(=O)c1c23,71.1% (active)
10,CCCOc1ccc(Cc2c(Cl)nc(SC)nc2NC)cc1,54.9% (active)
11,O=C(Nc1nonc1NC(=O)c1cccs1)c1cccs1,64.1% (active)
12,CN(C(=O)c1cccc(NC(=O)Cc2ccc(NC(=O)C3CCCN(C(=O)CCc4ccccc4)C3)cc2)c1)C1CCCCC1 (centres undefined),49.4% (active)
13,COc1cccc2c1C(=O)c1c(O)c3c(c(O)c1C2=O)CC(O)(C(C)=O)CC3OC1CC(O)C(O)C(C)O1 (centres undefined),50.7% (active)
14,Cc1sc2ncnc(NCC3COc4ccccc4O3)c2c1C (centres undefined),62% (active)
